Results filed as inconclusive are left out. A call without a number means that no potency is given here. Activity calls are given as the source filed them. Calls come from the whole dose curve.
Target: Beta-2 adrenergic receptor (Homo sapiens) (UniProt P07550)
Experiment: Adrenergic beta2 receptor (ADRB2) small molecule agonists, cell-based qHTS assay (AID 1963593);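 note: CHO cells stably overexpressing human ADRB2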
Details: CHO-ADRB2 cells, cAMP HTRF, 30 min; series mostly up to 92.4 µM
Procedure, shortened: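 CHO cells stably over-expressing ADRB2 were plated overnight at 37C, then dosed with compounds plus a stimulation mix containing 100uM IBMX and 25uM Ro-20-1724 for 0.5hr at room temperature. cAMP was measured by HTRF competition, 1hr.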

Chain of Beta-2 adrenergic receptor (Homo sapiens) (P07550 whole entry, looked up): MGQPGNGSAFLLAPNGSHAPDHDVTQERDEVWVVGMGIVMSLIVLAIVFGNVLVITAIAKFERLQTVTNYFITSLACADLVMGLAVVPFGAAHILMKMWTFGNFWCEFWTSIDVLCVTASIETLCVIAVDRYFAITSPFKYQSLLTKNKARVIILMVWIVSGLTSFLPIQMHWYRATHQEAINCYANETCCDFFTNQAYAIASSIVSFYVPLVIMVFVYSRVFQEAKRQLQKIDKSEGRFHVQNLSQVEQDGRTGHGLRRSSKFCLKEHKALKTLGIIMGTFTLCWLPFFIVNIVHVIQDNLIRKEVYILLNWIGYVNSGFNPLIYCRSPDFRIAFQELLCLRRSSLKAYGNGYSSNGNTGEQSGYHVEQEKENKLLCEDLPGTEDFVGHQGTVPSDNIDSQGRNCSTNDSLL

Compound: CCN[C@H]1CN(CCCOC)S(=O)(=O)c2sc(S(N)(=O)=O)cc21
- Potency: inactive

Compound: CCCCC(CC)COP(=O)(OCC(CC)CCCC)OCC(CC)CCCC (stereo unspecified)
- Potency: inactive

Compound: C/C=C/C(=O)C1=C(C)C=CCC1(C)C
- Potency: inactive

Compound: C1=C\CC/C=C\CC/C=C\CC/1
- Potency: inactive

Compound: CC(C)[C@H]1CC[C@@H](C)CC1=O
- Potency: inactive

Compound: OCC1CC2CC1C1CCC(CO)C21 (stereo unspecified)
- Potency: inactive

Compound: CC1C(C)(C)C2=C(C(=O)CCC2)C1(C)C (stereo unspecified)
- Potency: inactive

Compound: NCCNCCO
- Potency: inactive

Compound: CCCCCC(CC)OC(=O)CCCOc1ccc(Cl)cc1Cl (stereo unspecified)
- Potency: inactive

Compound: Nc1ncnc2c1ncn2[C@@H]1O[C@H](COP(=O)(O)O)[C@@H](O)[C@H]1O
- Potency: inactive

Compound: CS(C)(=O)=O
- Potency: inactive

Compound: NNS(=O)(=O)c1ccc(Oc2ccc(S(=O)(=O)NN)cc2)cc1
- Potency: inactive

Compound: CC(C)COC(=O)c1ccccc1O
- Potency: inactive

Compound: CCCCOCCOCCOCCO
- Potency: inactive

Compound: CC(C)(C)c1nnc(NS(=O)(=O)c2ccc(N)cc2)s1
- Potency: inactive

Compound: Nc1cc([N+](=O)[O-])ccc1O
- Potency: inactive

Compound: Cn1cc(S(C)=O)c(=O)c2ccc(F)cc21 (stereo unspecified)
- Potency: inactive

Compound: N[C@H]1C(O)O[C@H](CO)[C@@H](O)[C@@H]1O (stereo partly specified)
- Potency: inactive

Compound: CC(C)CCCCOC(=O)c1ccccc1C(=O)OCCCCC(C)C
- Potency: inactive

Compound: CCCCc1ccc2cccc(S(=O)(=O)O)c2c1
- Potency: inactive

Compound: CC1=NN(c2ccc(S(=O)(=O)O)cc2)C(=O)C1
- Potency: inactive

Compound: O=[N+]([O-])c1ccc(F)cc1F
- Potency: inactive

Compound: CCCCCCOC(=O)c1ccccc1O
- Potency: inactive

Compound: CC(=O)S[C@H](C(=O)N[C@H]1Cc2ccccc2[C@H]2CCC[C@@H](C(=O)O)N2C1=O)C(C)C
- Potency: inactive

Compound: CC(=O)OCC1=C(C(=O)O)N2C(=O)[C@@H](NC(=O)Cc3cccs3)[C@H]2SC1
- Potency: inactive

Compound: CCOCCOC(=O)/C=C/c1ccc(OC)cc1
- Potency: inactive

Compound: COC(=O)c1ccccc1C
- Potency: inactive

Compound: C[Si](C)O[Si](C)C
- Potency: inactive

Compound: CCCC[C@H]1CN(CC2CCOCC2)C(=O)OC12CCN(C1(C)CCN(C(=O)c3c(C)ncnc3C)CC1)CC2
- Potency: inactive

Compound: CC(=O)OCCCc1ccccc1
- Potency: inactive

Compound: c1ccc2c(c1)CCc1ccccc1N2
- Potency: inactive

Compound: OCCCC1CCCCC1
- Potency: inactive

Compound: C(=C\c1ccccc1)/c1ccccc1
- Potency: inactive

Compound: C[C@H]1C[C@H](O)c2ccsc2S1(=O)=O
- Potency: inactive

Compound: CC(C)C(=O)Nc1cccc(C2CN3CCSC3=N2)c1 (stereo unspecified)
- Potency: inactive

Compound: CCCCOC(O)CC (stereo unspecified)
- Potency: inactive

Compound: Cc1ccc(O)c([N+](=O)[O-])c1
- Potency: inactive

Compound: CCN(CC)CCNC(=O)c1ccc(NC(C)=O)cc1
- Potency: inactive

Compound: O=C1Nc2ccccc2C1=O
- Potency: inactive

Compound: CSc1ccc(C(=O)c2[nH]c(=O)[nH]c2C)cc1
- Potency: inactive

Compound: C1CCSC1
- Potency: inactive

Compound: CC1CC(OC(=O)c2ccccc2O)CC(C)(C)C1 (stereo unspecified)
- Potency: inactive

Compound: C/C=C/c1ccc(OC)c(OC)c1
- Potency: inactive

Compound: CC1CCC(C(C)(C)O)CC1 (stereo unspecified)
- Potency: inactive

Compound: CC12CC3CC(C)(C1)CC(N)(C3)C2
- Potency: inactive

Compound: C=CCS(=O)(=O)O
- Potency: inactive

Compound: CCCCCCCCN(C)C
- Potency: inactive

Compound: CCCOCCOCCOCCO
- Potency: inactive

Compound: CC(=O)OCCc1ccccc1
- Potency: inactive

Compound: CC(COC(=O)c1ccccc1)OC(=O)c1ccccc1 (stereo unspecified)
- Potency: inactive

Compound: NC(=O)c1ccc([N+](=O)[O-])cc1Cl
- Potency: inactive
